Assay results as given in PubChem BioAssay.
Records with an inconclusive call do not appear. The source made the active and inactive calls.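 Rule for the calls, unless noted: active = response below a set limit, under 55% cells CD8-positive and vesicle-bound, and CD8 cells' 90th-percentile brightness under 279; inactive = the rest.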

How the values were obtained:
[1] = yeast TOR pathway RPL19A-GFP modulators, primary screen, cell-based, S. cerevisiae, multiplex flow cytometry (AID 1862; in the data active = percent of DMSO control GFP below about 86%;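 note: lower values mimic rapamycin by blocking the RPL19A rise seen in DMSO cells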); conditions: S. cerevisiae RPL19A-GFP strain, flow cytometry fluorescence, 3 h; at 10 µM; stronger effect = lower value
[2] = modulators of MEP2-GFP levels in yeast, primary screen, S. cerevisiae, multiplex flow cytometry (AID 1867;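 active = GFP response, as percent of the DMSO control, above the screen-wide mean plus 3 SD, about 139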;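 note: median GFP channel fluorescence of barcode-gated MEP2-GFP cells measured by flow cytometry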); conditions: S. cerevisiae MEP2-GFP strain, 3 h, at 10 µM, stronger effect = higher value, 100% means same as DMSO wells
[3] = modulators of CIT2-GFP expression in yeast, primary screen, S. cerevisiae, GFP fusion, multiplex flow cytometry (AID 1870;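 active = percent response above a set limit, the screen-wide mean plus 3 SD, cut at about 130% in these data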;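 note: barcoded CIT2-GFP strain pooled with four other GFP strains with rapamycin as positive control; median GFP fluorescence per well over plate mean of DMSO wells so 100% = DMSO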); conditions: 3 h, at 10 µM, stronger effect = higher value
[4] = modulators of LAP4-GFP expression in yeast, primary screen, S. cerevisiae, multiplex flow cytometry (AID 1873;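 active = GFP signal, as percent of the solvent control, above the screen mean plus 3 SD, about 149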); conditions: 3 h, at 10 µM, stronger effect = higher value
[5] = modulators of AGP1-GFP expression in yeast TOR pathway, primary screen, cell-based, multiplex flow cytometry, S. cerevisiae (AID 1887;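 active = GFP signal above the screen-wide mean plus 3 SD, that is over about 124.5% of the solvent control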;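 note: AGP1-GFP fusion strain of S. cerevisiae within a five-strain barcoded multiplex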); conditions: 3 h, at 10 µM, stronger effect = higher value
[6] = inhibitors of CD8+ T cell-vesicle binding, pilot screen, LFA-1/ICAM-1 modulator project, MLPCN validation set, flow cytometry (AID 2523); conditions: 2C mouse CD8+ T cells, at 7 µM, stronger effect = lower value; double positive events: measured here: CD8+/vesicle+ event percentage;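 for vesicle binding response: mean PE anti-B7-1 fluorescence of CD8+ cells relative to row control; 100% = QL9-loaded vesicles with DMSO vehicle in the same plate row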
[7] = biological target: Integrin beta-1 (Homo sapiens) + Integrin alpha-4 (Homo sapiens) (UniProt P13612+P05556); assay: inhibition of HUTS-21 binding to VLA-4, pilot screen, VLA-4 allosteric modulator project, U937 cells, HUTS-21 mAb, flow cytometry, validation set (AID 2674;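 active = inhibition above 50%, about 3 SD of the validation set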;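 note: antibody binding induced by the VLA-4 ligand LDV present at three times its Kd; 0% = LDV ligand with antibody and no compound and 100% = antibody without LDV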); conditions: HUTS-21 LIBS mAb binding, at 6.7 µM, stronger effect = higher value, binding induced by LDV ligand
[8] = superoxide lowering in aged yeast cells, pilot screen, validation compound set (AID 2706;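 active = superoxide response below 65% of plate, a cut near 3 SD across the whole screen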;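 note: yeast exposed to compound for one week at 30 degrees C before staining; 100% = mean of all compound wells on the same plate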); conditions: S. cerevisiae aging, superoxide DHE fluorescence; at 10 µM; stronger effect = lower value
[9] = biological target: Beta-adrenergic receptor kinase 1 (Homo sapiens) (UniProt P25098); assay: GRK2 binders displacing RNA aptamer, biochemical, validation, human GRK2, bead flow cytometry (AID 488806;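 active = aptamer binding inhibition above 30%, about 3 SD of noise from non-fluorescent compounds; inactive = inhibition at or below 30%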); conditions: bead-bound GRK2, FAM-aptamer displacement, at 10 µM, stronger effect = higher value
[10] = biological target: Beta-2 adrenergic receptor (Homo sapiens) (UniProt P07550); assay: beta2AR agonists driving receptor internalization, pilot screen, cell-based, FAP fluorogen, flow cytometry, validation set (AID 504459;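 active = percent response above 42, roughly 3 SD of non-fluorescent test compounds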;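 note: agonist-driven loss of surface beta2AR via internalization measured by FAP dye flow cytometry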); conditions: Am2.2-beta2AR cells, FAP surface receptor flow cytometry; at 10 µM; stronger effect = higher value
[11] = biological target: AP-2 complex subunit beta (Homo sapiens) (UniProt P63010); assay: inhibitors of arrestin peptide binding to AP2, pilot screen, biochemical, validation set, GST-AP2 beads, flow cytometry (AID 504541;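 active = inhibition above 54%, about 3 SD of non-fluorescent compounds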;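 note: AP2 carries R879A mutation and is captured from E. coli lysate; bead-bound FITC arrestin peptide fluorescence measuring arrestin peptide binding to AP2; 0% = DMSO wells and 100% = excess unlabeled arrestin peptide control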); conditions: FITC arrestin peptide, at 10 µM, stronger effect = higher value, AP2 beta2 appendage fragment, R879A mutant
[12] = yeast V-ATPase proton transport modulators, S. cerevisiae, pHLuorin, HTS validation (AID 504600; in the data active = response above about 15%;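 note: plate controls were DMSO for no effect and reference compound for full effect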); conditions: S. cerevisiae pHLuorin cytosolic pH, at 10 µM, stronger effect = higher value
[13] = system: anti-desmoglein-3 scFv antibody binding to human DSG3; assay: inhibitors of anti-DSG3 scFv binding to DSG3, pilot screen, biochemical, validation compound set, bead-based, flow cytometry (AID 588368;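 active = binding below the plate cutoff, the plate median minus 3 SD, with a reading above zero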;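 note: signal is the median channel fluorescence of bead-bound GFP antibody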); conditions: Protein G beads, DSG3-Fc, scFv-GFP binding, at 10 µM, stronger effect = lower value
[14] = inhibitors of fungal efflux pumps CDR1, CDR2, MDR1, pilot screen, validation compound set, multiplex, phenotypic (AID 588506;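 active = efflux inhibition above 0.42, the validation set average plus 4 SD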;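 note: Nile Red retained in cells so higher fluorescence means more efflux inhibition; 0 = negative control wells and 1 = enniatin B 25 µM full block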); conditions: S. cerevisiae pump-expressing triplex, Nile Red efflux flow cytometry; at 10 µM; stronger effect = higher value; the pumps come from Candida albicans
[15] = biological target: ATP-binding cassette sub-family B member 6 (Homo sapiens) (UniProt Q9NP58); assay: ABCB6 transporter inhibitors, pilot screen, K562-ABCB6 cells, flow cytometry, validation set (AID 588550;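 active = inhibition above the screen-wide mean plus 3 SD, about 51%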;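 note: 0% = DMSO wells and 100% = benzethonium chloride 70 µM positive control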); conditions: K562-ABCB6 porphyrin accumulation, 1 h, at 10 µM, stronger effect = higher value
[16] = promoters of myeloid differentiation in arrested cells, primary screen, cell-based, GFP/MAC1 double positive, flow cytometry, validation set (AID 588685;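 active = differentiation response of at least 50%, scaled between solvent and reference control, from cells with both markers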;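 note: compound exposure lasts four days before antibody staining and flow analysis; 0% = DMSO wells and 100% = 5 µM fulvestrant positive control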); conditions: ER-HoxA9 marrow cells, stronger effect = higher value, normalized: vehicle 0, fulvestrant 100

Sequence of ATP-binding cassette sub-family B member 6 (Homo sapiens) (Q9NP58 whole entry, looked up): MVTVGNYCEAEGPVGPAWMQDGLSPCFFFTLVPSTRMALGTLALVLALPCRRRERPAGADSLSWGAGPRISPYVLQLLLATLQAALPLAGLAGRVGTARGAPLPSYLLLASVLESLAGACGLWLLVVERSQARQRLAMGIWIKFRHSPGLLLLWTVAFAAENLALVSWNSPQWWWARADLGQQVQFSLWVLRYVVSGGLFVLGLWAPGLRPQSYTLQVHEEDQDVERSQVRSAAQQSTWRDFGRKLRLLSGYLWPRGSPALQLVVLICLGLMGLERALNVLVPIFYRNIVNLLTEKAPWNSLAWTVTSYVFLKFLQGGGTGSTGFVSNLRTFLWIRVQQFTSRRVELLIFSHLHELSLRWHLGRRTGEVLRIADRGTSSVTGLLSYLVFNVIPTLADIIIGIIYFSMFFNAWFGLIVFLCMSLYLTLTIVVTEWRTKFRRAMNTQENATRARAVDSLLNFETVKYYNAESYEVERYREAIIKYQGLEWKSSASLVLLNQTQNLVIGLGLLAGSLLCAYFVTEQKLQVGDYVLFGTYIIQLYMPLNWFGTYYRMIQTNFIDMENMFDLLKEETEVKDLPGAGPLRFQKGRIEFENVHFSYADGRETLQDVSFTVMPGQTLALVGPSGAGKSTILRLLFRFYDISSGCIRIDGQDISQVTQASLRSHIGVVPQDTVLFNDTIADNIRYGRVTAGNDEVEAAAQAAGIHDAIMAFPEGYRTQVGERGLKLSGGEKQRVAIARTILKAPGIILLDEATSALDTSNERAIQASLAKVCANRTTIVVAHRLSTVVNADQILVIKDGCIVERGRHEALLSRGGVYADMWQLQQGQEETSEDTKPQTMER
Sequence of AP-2 complex subunit beta (Homo sapiens) (P63010 whole entry, looked up, the tested form may be a part, one chain of several): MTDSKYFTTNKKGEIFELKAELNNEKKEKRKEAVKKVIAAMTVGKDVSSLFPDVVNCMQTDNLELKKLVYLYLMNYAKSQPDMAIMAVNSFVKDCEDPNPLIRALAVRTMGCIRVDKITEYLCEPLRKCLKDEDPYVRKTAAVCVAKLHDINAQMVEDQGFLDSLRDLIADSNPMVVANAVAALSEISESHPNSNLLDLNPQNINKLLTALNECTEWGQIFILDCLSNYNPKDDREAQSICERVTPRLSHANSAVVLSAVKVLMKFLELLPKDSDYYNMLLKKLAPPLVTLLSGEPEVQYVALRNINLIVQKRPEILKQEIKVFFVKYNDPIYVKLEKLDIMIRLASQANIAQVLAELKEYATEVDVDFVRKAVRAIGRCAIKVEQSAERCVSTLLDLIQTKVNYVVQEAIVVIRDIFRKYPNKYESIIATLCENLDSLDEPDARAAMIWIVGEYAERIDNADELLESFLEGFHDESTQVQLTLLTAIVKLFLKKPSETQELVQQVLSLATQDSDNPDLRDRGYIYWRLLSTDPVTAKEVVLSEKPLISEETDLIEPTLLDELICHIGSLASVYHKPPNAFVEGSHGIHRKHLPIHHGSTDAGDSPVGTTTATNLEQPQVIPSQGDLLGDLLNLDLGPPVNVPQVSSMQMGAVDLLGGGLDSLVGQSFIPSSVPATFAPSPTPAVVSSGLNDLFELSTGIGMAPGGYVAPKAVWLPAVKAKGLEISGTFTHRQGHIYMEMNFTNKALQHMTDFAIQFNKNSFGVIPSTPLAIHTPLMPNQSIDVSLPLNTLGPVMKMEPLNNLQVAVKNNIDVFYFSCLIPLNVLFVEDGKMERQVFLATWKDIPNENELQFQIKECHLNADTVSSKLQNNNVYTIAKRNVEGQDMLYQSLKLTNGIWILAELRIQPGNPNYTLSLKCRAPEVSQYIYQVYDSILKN
Sequence of Beta-adrenergic receptor kinase 1 (Homo sapiens) (P25098 whole entry, looked up): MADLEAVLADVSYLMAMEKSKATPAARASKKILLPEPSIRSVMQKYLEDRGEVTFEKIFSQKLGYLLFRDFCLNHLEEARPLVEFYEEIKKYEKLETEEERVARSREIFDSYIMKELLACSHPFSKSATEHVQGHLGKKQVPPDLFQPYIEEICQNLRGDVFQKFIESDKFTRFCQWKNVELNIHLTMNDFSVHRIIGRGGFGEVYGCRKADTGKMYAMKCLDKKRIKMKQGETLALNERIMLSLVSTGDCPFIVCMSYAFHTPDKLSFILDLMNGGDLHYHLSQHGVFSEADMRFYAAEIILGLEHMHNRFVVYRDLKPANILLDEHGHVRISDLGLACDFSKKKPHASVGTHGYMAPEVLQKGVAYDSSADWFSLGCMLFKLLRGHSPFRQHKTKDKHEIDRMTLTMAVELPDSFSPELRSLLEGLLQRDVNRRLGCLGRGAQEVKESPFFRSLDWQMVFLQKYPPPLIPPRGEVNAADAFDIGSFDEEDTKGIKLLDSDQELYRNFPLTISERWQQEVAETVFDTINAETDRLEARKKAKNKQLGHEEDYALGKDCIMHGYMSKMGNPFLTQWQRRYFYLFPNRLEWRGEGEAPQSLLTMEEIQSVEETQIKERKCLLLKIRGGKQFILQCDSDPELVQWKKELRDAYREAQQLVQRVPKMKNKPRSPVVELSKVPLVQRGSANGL
Sequence of Integrin beta-1 (Homo sapiens) + Integrin alpha-4 (Homo sapiens) (P05556 whole entry, looked up): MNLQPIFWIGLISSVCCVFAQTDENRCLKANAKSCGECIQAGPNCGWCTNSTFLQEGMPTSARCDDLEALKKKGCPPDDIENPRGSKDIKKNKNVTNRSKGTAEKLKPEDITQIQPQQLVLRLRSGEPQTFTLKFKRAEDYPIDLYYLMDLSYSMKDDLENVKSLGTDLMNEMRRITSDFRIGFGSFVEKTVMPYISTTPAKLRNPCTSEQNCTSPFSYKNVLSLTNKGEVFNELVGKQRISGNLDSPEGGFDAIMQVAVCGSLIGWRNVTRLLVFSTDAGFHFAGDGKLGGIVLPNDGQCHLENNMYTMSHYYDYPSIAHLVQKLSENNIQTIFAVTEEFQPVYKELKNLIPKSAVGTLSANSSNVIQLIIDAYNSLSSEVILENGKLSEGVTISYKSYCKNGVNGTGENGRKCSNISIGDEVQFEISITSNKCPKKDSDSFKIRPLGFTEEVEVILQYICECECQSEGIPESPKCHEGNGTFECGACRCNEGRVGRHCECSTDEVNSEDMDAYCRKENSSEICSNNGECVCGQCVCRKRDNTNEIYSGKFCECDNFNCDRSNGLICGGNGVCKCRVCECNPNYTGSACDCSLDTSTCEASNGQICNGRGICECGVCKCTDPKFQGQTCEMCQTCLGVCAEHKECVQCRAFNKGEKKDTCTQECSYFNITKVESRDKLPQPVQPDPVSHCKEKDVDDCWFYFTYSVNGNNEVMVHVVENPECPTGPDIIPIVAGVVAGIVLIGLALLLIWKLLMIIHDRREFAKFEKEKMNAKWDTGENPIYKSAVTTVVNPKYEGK
Sequence of Integrin beta-1 (Homo sapiens) + Integrin alpha-4 (Homo sapiens) (P13612 whole entry, looked up): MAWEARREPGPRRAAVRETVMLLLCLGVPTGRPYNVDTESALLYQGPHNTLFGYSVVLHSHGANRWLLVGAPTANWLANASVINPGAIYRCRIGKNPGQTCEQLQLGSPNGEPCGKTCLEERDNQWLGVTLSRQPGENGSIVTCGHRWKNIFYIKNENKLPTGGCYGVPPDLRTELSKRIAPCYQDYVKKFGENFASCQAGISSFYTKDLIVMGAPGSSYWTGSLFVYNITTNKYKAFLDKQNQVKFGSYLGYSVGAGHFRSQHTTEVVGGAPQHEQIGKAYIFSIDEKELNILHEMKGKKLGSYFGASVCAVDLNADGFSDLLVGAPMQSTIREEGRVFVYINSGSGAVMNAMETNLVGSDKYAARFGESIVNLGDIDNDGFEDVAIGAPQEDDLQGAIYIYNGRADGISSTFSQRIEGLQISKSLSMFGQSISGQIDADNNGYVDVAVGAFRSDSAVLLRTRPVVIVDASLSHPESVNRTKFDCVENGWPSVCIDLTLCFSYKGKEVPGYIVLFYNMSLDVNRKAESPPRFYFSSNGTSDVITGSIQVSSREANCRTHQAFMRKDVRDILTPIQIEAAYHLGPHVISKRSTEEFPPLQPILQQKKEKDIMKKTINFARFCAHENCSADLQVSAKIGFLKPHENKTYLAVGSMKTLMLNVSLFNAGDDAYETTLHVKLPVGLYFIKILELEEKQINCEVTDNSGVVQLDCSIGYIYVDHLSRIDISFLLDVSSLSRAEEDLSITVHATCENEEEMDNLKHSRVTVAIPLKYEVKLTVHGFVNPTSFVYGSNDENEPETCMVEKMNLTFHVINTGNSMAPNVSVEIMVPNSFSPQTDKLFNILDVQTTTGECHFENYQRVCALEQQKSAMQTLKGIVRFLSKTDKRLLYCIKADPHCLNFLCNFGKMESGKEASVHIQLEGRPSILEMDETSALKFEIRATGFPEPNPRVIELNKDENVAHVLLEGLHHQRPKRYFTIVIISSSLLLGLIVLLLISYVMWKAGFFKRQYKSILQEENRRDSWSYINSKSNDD
Sequence of Beta-2 adrenergic receptor (Homo sapiens) (P07550 whole entry, looked up): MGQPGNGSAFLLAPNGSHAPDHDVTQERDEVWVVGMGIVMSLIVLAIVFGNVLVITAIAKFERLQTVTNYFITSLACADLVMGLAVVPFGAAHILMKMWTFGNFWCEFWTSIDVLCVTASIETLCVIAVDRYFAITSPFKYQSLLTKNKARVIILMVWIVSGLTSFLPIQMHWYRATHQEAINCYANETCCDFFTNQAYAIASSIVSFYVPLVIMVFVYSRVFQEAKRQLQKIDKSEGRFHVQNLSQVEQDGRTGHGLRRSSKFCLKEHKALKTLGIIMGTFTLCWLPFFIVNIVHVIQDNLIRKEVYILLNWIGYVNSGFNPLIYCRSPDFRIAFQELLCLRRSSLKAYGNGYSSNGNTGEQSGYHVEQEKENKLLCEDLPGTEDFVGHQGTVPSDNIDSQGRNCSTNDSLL

| Compound | percent of DMSO control GFP [1] | GFP response vs DMSO [2] | percent response of DMSO control [3] | GFP response vs DMSO [4] | GFP response, % of DMSO [5] | double positive events [6] [%] | vesicle binding response [6] | inhibition [7] | superoxide response (% of plate) [8] | aptamer binding inhibition [9] | response [10] | inhibition [11] | response [12] | binding (% of control) [13] | efflux inhibition (fraction of control) [14] | inhibition [15] | differentiation response [16] |
| --- | --- | --- | --- | --- | --- | --- | --- | --- | --- | --- | --- | --- | --- | --- | --- | --- | --- |
| CC(C)[C@H]1CN(C)CCN1Cc1cn(C)nc1-c1cccc(Cl)c1 | 105% (inactive) | 104% (inactive) | 98.9% (inactive) | 90.1% (inactive) | 102% (inactive) | 58.1 | 48.9% (inactive) | 3.7% (inactive) | 104% (inactive) | -1% (inactive) | -4.02% (inactive) | 19.9% (inactive) | -0.96% (inactive) | 99.3% (inactive) | 0.3 (inactive) | 1% (inactive) | 3.18% (inactive) |
| CCC(CO)NCCNC(CC)CO (stereo not given) | 95.5% (inactive) | 139% (inactive) | 101% (inactive) | 87.5% (inactive) | 97.7% (inactive) | 66.7 | 133% (inactive) | 4.52% (inactive) | 91.3% (inactive) | -1% (inactive) | 3.66% (inactive) | 33.3% (inactive) | -3.71% (inactive) | 103% (inactive) | -0.28 (inactive) | 114% (active) | -1.64% (inactive) |
| CCNC1=C(Cl)C(=O)c2ccccc2C1=O | 104% (inactive) | 104% (inactive) | 91.8% (inactive) | 127% (inactive) | 113% (inactive) | 59.8 | 159% (inactive) | 21% (inactive) | 229% (inactive) | 3% (inactive) | -20% (inactive) | -22.4% (inactive) | 1.03% (inactive) | 104% (inactive) | -0.09 (inactive) | -12% (inactive) | 0.92% (inactive) |
| COc1cc(NC(=O)COc2ccccc2)c(OC)cc1NC(C)=O | 101% (inactive) | 133% (inactive) | 114% (inactive) | 94.6% (inactive) | 101% (inactive) | 59.7 | 216% (inactive) | -14.9% (inactive) | 93% (inactive) | 1% (inactive) | -3.81% (inactive) | -5.93% (inactive) | -0.91% (inactive) | 110% (inactive) | -0.42 (inactive) | 0% (inactive) | 5.73% (inactive) |
| O=C(Cc1cccc2ccccc12)N1CC[C@@]2(O)CCCC[C@H]2C1 | 92% (inactive) | 138% (inactive) | 104% (inactive) | 85.3% (inactive) | 85% (inactive) | 62 | 252% (inactive) | 10.3% (inactive) | 110% (inactive) | 11% (inactive) | 0.11% (inactive) | -11.6% (inactive) | 2.02% (inactive) | 105% (inactive) | -0.24 (inactive) | 10% (inactive) | -2.46% (inactive) |
| O=C1CC(c2ccc(OCCCCCOc3ccc(C4CC(=O)NC4=O)cc3)cc2)C(=O)N1 (stereo not given) | 105% (inactive) | 98.3% (inactive) | 97.8% (inactive) | 82.8% (inactive) | 92.9% (inactive) | 63.3 | 1500% (inactive) | 15.1% (inactive) | 95% (inactive) | 3% (inactive) | 4.67% (inactive) | -7.1% (inactive) | 2.37% (inactive) | 101% (inactive) | 0.11 (inactive) | 11% (inactive) | 24.7% (inactive) |
| COC(=O)c1[nH]c2ccc(C)cc2c1NC(=O)CN1CCc2cc(OC)c(OC)cc2C1 | 106% (inactive) | 111% (inactive) | 117% (inactive) | 103% (inactive) | 105% (inactive) | 63.8 | 296% (inactive) | -11.8% (inactive) | 130% (inactive) | 4% (inactive) | 10.4% (inactive) | -5.24% (inactive) | -3.57% (inactive) | 101% (inactive) | 0.5 (active) | 24% (inactive) | -10.4% (inactive) |
| COc1ccc(O)c(C(=O)/C=C/c2cc3ccccc3o2)c1 | 95.9% (inactive) | 112% (inactive) | 96.7% (inactive) | 109% (inactive) | 95.2% (inactive) | 59.6 | 117% (inactive) | -0.43% (inactive) | 106% (inactive) | 3% (inactive) | 23% (inactive) | 1.27% (inactive) | 0.06% (inactive) | 102% (inactive) | -0.17 (inactive) | 1% (inactive) | -2.4% (inactive) |
| COc1ccc2c(c1OC)C(=O)OC2C1c2c(cc3c(c2OC)OCO3)CCN1C (stereo not given) | 97.8% (inactive) | 100% (inactive) | 104% (inactive) | 91.4% (inactive) | 95.7% (inactive) | 60.2 | 230% (inactive) | 11% (inactive) | 92.5% (inactive) | 5% (inactive) | -9.24% (inactive) | -5.89% (inactive) | -1.48% (inactive) | 96.4% (inactive) | -0.29 (inactive) | -1% (inactive) | -2.69% (inactive) |
| Oc1ccccc1OCCOc1ccccc1OCCOc1ccccc1O | 100% (inactive) | 108% (inactive) | 105% (inactive) | 117% (inactive) | 110% (inactive) | 62.1 | 245% (inactive) | 15.9% (inactive) | 97.2% (inactive) | -2% (inactive) | -15.9% (inactive) | 1.79% (inactive) | -8.12% (inactive) | 112% (inactive) | -0.04 (inactive) | 6% (inactive) | -6.96% (inactive) |
